Data reported in PubChem BioAssay AID1159580 (chemical genetic matrix, 2015).
Out of some 5,500 compounds screened, about 2,000 (36%) were called active. Roughly 18% stayed inconclusive and do not appear here. Cut-off read from the data, not from the text of the source: active = normalized growth mostly below about 0.91 (no sharp cut-off); inconclusive = no clear call, values can overlap the other calls; inactive = mostly above about 0.92. Some of the results follow.

Test: chemical genetic growth profiling, strain panel (AID 1159580);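 note: tested at 20 µM; growth read once vehicle control cultures reached saturation at 30 °C; 1 = growth at the plate median or of vehicle wells; lower values mean less growth of the strain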
Conditions: S. cerevisiae deletion strains, growth OD

Measured: normalized growth

CCCCC/C=C\CC(O)/C=C/c1cccc(CC(O)CCCCO)n1 (centres undefined)
inactive: locus YAL013W, strain DEP1, active compounds read low 1.03 | locus YAL040C, strain CLN3, active compounds read low 0.995 | locus YCL061C, strain MRC1 (second series), active compounds read low 0.996 | locus YDR150W, strain NUM1, active compounds read low 1 | locus YDR363W, strain ESC2, active compounds read low 1.01 | locus YER002W, strain NOP16, active compounds read low 0.982 | locus YMR307W, strain GAS1, active compounds read low 1.01 | locus YNL153C, strain GIM3, active compounds read low 1 | locus YNL175C, strain NOP13, active compounds read low 0.985 | locus YNL197C, strain WHI3, active compounds read low 0.974 | locus YNL224C, strain SQS1, active compounds read low 0.975 | locus YNL322C, strain KRE1, active compounds read low 1.01 | locus YOR083W, strain WHI5 (second series), active compounds read low 0.991 | locus YPL241C, strain CIN2, active compounds read low 0.995
